Bioassay records as filed in PubChem.
Shown are actives, neighbours in structure and some others; about 19% of the full set was active somewhere.
HT1080 IDH1KD tx = HT-1080 IDH1 knockdown cell toxicity (counter line); HT-1080 IDH1 knockdown viability, ATP luminescence, 48 h; Potency, µM (series often up to 46.1 µM), usual class: cytotoxic; 2% of 360,000 active; AID 686971
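Cytotoxicity counter-line: IDH1KD HT-1080, 48 h, CellTiter-Glo. Curves classed by r2, magnitude and activity.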
TDP1 cell CPT = DT40-hTDP1 cell growth loss with CPT. 12% of 420,000 active. AID 686979. chicken DT40 Tdp1-/-;hTDP1 cells + 20 nM CPT, ATP luminescence, 48 h. Potency, µM (titrated, usually from 46.2 µM), most hits filed as inhibitors; also: nearly all actives have a fitted effect of over 55% in size
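Cell growth measured by CellTiter-Glo luminescence after a minimum 48 h, 37 C compound exposure with 20 nM CPT in Tdp1-knockout DT40 cells stably expressing hTDP1, seeded 400/well; qHTS titration format.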
IL-1B inflam inh = inhibitors of inflammasome signaling (IL-1 beta secretion); THP-1 LPS/ATP IL-1B secretion, AlphaLISA, 16 h; active compounds read low; activity change, % at 57.5 µM; 4.7% of 360,000 active; AID 743279; in the data active = activity change below about -50%; inconclusive = mostly about -30% to -49%
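THP-1 cells pretreated 1 hr with compounds (up to 57.5 uM final), then stimulated with LPS (250 ng/mL final) plus ATP (1.25 mM final); secreted IL-1B measured by AlphaLISA after 16 hr, decreased signal indicating inhibition.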
TDP1 cell noCPT = qHTS for Inhibitors of human tyrosyl-DNA phosphodiesterase 1 (TDP1): qHTS in cells in absence of CPT | Potency, µM (top dose mostly 46.2 µM), actives largely listed as inhibitors | AID 686978, 2013 | 15% of 420,000 active | DT40 Tdp1-/- hTDP1 cells, no CPT, ATP luminescence, 48 h; also: nearly all actives have a fitted effect of over 55% in size
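Readout: luminescence from CellTiter-Glo after 30 min in the dark at RT. Cells: DT40 Tdp1-/- with stable hTDP1, 400/well. Exposure: compounds alone, ≥48 hr, 37 °C.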
HT1080NT lethal = kills 2HG-producing HT-1080-NT fibrosarcoma cells. HT-1080-NT fibrosarcoma viability, CellTiter-Glo ATP luminescence, 48 h. Potency, µM (doses to about 46.1 µM), hits mostly cytotoxic. 1.6% of 360,000 active;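 also: NT is the 2HG producing partner of a matched IDH1 knockdown line; nearly all actives have a fitted effect of over 55% in size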
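Viability by CellTiter-Glo luminescence after 48 h compound exposure at 37C of HT-1080-NT cells (750/well, RPMI, 5% FBS). % activity scaled between DMSO wells and medium-only wells, then curve-fitted and categorized by curve class.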
uPA generation = blocks generation of uPA at the cell surface. cell surface uPA generation assay, qHTS. 0.31% of 330,000 active. Potency, µM (top dose mostly 38.3 µM), actives largely listed as inhibitors. AID 540303; active = well fitted inhibition curve with a large enough effect; inconclusive = small, poorly fitted or top-dose-only effect; inactive = no such curve, though single readings can be large or run the other way; tested in mouse RAW 264.7 cells; also: nearly all actives have a fitted effect of over 55% in size
Hits are given with their value; – = inactive; ? = inconclusive; · = no result shown; ! = not active in a repeat. Unless noted, calls follow the shape of the dose curve; as a rule, active = well fitted curve in the direction sought with a large enough effect; inconclusive = small, poorly fitted or top-dose-only effect, or another doubt; inactive = no such curve, though single readings can be large; an effect the other way counts as inactive or inconclusive.

SMILES	HT1080 IDH1KD tx	TDP1 cell CPT	IL-1B inflam inh	TDP1 cell noCPT	HT1080NT lethal	uPA generation
O=C(CN1c2cccc3cccc(c23)S1(=O)=O)Nc1ccccc1	–	?	–	?	–	–
CC(C)OC(=O)Nc1ccc2nc(-c3cscn3)[nH]c2c1	·	0.841µM	·	1.19µM	·	·
COc1ccc(NC(=O)c2ccccc2NS(C)(=O)=O)cc1OC	–	21µM	–	10µM	–	–
CCOC(=O)COc1ccc2ccccc2c1/C=C/[N+](=O)[O-]	4.1µM	5.2µM	-92	3.7µM	7.3µM	–
O=C1c2cccc(O)c2C(=O)c2c(O)cc(CO)cc21	–	–	–	–	–	–
O=C1CCCC2=C1C(c1ccco1)Nc1ccc(C(=O)c3ccccc3)cc1N2 (stereo not given)	?	14.6µM	–	11.6µM	?	–
COc1ccc(CCn2nnc3ccccc3c2=O)cc1OC	–	–	–	?	–	·
Cc1c(C)n(CCCN(C)C)c2ncnc(NC3CCCCC3)c12	?	?	-52.8	?	–	–
Cc1cccc(NC(=O)CSc2ncnc3sc(C)c(C)c23)n1	–	16.4µM	–	18.4µM	–	–
COc1ccc(C2/C(=C(/O)c3ccc(C)cc3)C(=O)C(=O)N2C)c(OC)c1 (stereo not given)	–	–	–	–	–	–
CN(C)C(=S)Oc1ccccc1C1(C)OCCO1	–	–	–	–	–	·
Cc1nc2cc(NCc3ccccc3O)ccc2n1Cc1ccccc1	–	?	-54	?	–	–
CCOC(=O)Cc1csc(N/C(=N/S(=O)(=O)c2ccc(Cl)cc2)c2ccccc2)n1	–	?	–	29µM	–	–
COc1ccccc1/C=C/c1nc(S(=O)(=O)c2ccccc2)c(N(C)C)o1	–	?	-62	?	–	–
CCN(CC)CCCN(C(=O)c1cccc(C)c1)c1nc(-c2ccc(OC)cc2)cs1	?	–	-50.4	7.31µM	–	–
CCOC(=O)c1nnc2cc(C)nn2c1C	–	–	–	–	–	–
CCCCCn1c(CCCNC(=O)c2ccccc2)nc2ccccc21	·	23µM	·	21µM	·	·
O=C([C@H]1O[C@@H](n2ccc(=O)[nH]c2=O)[C@H](O)[C@@H]1O)N1CCN(c2ccc(Cl)cn2)CC1	–	–	–	–	–	·
O=S(=O)(Nc1ccc(-c2ccc3nncn3n2)cc1)c1ccc(Cl)s1	–	–	–	–	–	–
O/N=C\c1cnc(N2CCN(c3ccccc3)CC2)s1	–	–	–	–	–	–
Cc1cc(OC(=O)c2ccccc2Br)cc(=O)n1C	–	21µM	–	?	–	–
O=C(NC1CCCCC1)C(c1cccnc1)N(CCc1ccccc1)C(=O)Cc1cccs1 (stereo not given)	–	?	–	10µM	–	–
Cc1cc(-n2c(C)cc(C(=O)CN3C(=O)NC4(CCCCC4C)C3=O)c2C)no1 (stereo not given)	–	–	?	?	–	–
Cc1ccnc2nc(C(=O)Nc3nnc(-c4ccc(Cl)cc4)o3)nn12	–	–	–	–	–	–
O=C(CCC(=O)N1CC2CCCN2c2ccccc21)NCc1ccccc1F (stereo not given)	·	12µM	·	18µM	·	·
SMILES	HT1080 IDH1KD tx	TDP1 cell CPT	IL-1B inflam inh	TDP1 cell noCPT	HT1080NT lethal	uPA generation
O=C(Nc1nnc([C@@H]2C[C@H](O)[C@@H](CO)O2)s1)c1cccc2ccccc12	–	–	–	–	–	·
CCN1C(=O)/C(=C2/Sc3ccccc3N2CC)S/C1=N\c1ncn[nH]1	–	?	-55.5	23.1µM	–	–
COCOCCn1cc(CN2CCS(=O)(=O)N(Cc3ccc(-c4cccc(CO)c4)cc3)C(C)C2=O)nn1 (stereo not given)	–	–	–	–	–	·
CN1CCN(C(=S)c2cn(CCOc3ccccc3F)c3ccccc23)CC1	–	?	–	18µM	–	–
CC1CCN(Cc2cc(=O)oc3ccc(C(C)C)cc23)CC1	–	25.9µM	–	?	–	–
CCOC(=O)N/N=C(\c1ccccc1)C(O)c1ccccc1 (stereo not given)	–	–	–	?	–	–
Cc1cccc(OCC(=O)Nc2ccccc2N2CCN(C(=O)C(C)C)CC2)c1C	–	21µM	–	?	–	–
Cc1cccn2c(=O)c3cc(S(=O)(=O)c4ccccc4)c(=N)n(CC4CCCO4)c3nc12 (stereo not given)	–	?	–	11.6µM	–	–
Cc1ccccc1-c1cccc([C@@H]2C[C@H]3[C@H](CON3C)CN2Cc2ccccc2)c1	?	23.1µM	–	16.4µM	–	–
COc1ccccc1CNS(=O)(=O)c1ccc(-n2cccn2)cc1	–	25.9µM	–	?	–	–
CC(C)N(C(=O)[C@H]1C[C@H](CC(=O)NCC23CC4CC(CC(C4)C2)C3)C(=O)N2CCc3c([nH]c4cc(CCC(=O)N(C)C)ccc34)[C@]12C)C(C)C	–	6.5µM	–	7.3µM	–	?
CCOC(=O)c1ccc(NC(=O)c2ncn3c2C(=O)N[C@H](C)C3)cc1	–	–	–	–	–	·
COc1ccccc1CNC(=O)CCn1c(=O)c2ccccc2n(CC(=O)Nc2ccc(C)cc2C)c1=O	·	–	·	–	·	·
O=[N+]([O-])c1ccc(-c2nc(Nc3cccc(O)c3)c3ccccc3n2)cc1	?	16.4µM	-69.9	4.11µM	?	–
COc1ccc2sc(NC(=O)NC(=O)c3c(Cl)cccc3Cl)nc2c1	–	–	-88	?	–	–
COC(=O)C1=CN(c2ccc3c(c2)OCO3)C(N)=C(C#N)C1c1ccc(-c2ccccc2)cc1 (stereo not given)	3.3µM	5.8µM	–	6.5µM	5.2µM	·
Cc1nnc(N2CCN(c3ccccc3)CC2)c2c1nnn2Cc1ccc(F)cc1	·	16µM	·	?	·	·
O=c1[nH]c2c(-c3nc(-c4ccc(F)cc4)cs3)c(O)cn2c2ccc(Br)cc12	·	–	·	–	·	·
Cc1ccc(C(=O)C2CCN(C(=S)NCC3CCCO3)CC2)cc1 (stereo not given)	–	14.6µM	–	10.3µM	–	–
O=C(Nc1ccc(N2CCN(CCOc3ccc(Cl)cc3)CC2)c(C(=O)O)c1)c1ccc(F)cc1	·	–	·	–	·	·
Cc1ccc(C)c(OCc2cc(C(=O)N3C[C@@H](C)O[C@@H](C)C3)no2)c1	–	16µM	–	?	–	–
COc1cc(OC)nc(Nc2nc(C(N)c3ccccc3Cl)cs2)n1 (stereo not given)	?	?	·	25.9µM	?	·
